Assay outcomes from PubChem.
PostGolgi yeast – growth inhibition of a yeast mutant, post-Golgi transport screen; 98,000 tested, 0.9% active; post-Golgi transport phenotypic cell assay; AID 739; inhibition, % at 10 µM;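 further: yeast cells grown in 1536-well plates; yeast grown about 18 h at 30C before absorbance read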
CYP2C9 activ – CYP2C9 (human) activation; P11712; recombinant CYP2C9, luciferin-H conversion, luminescence; active compounds read high; factor 1 = untreated enzyme, 0 = blocked; activation factor at 5 µM; 96,000 tested, 1.4% active; AID 1024;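 active means activation factor of 2 or more for CYP2C9 at a 5 µM dose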;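 further: 0 = sulfaphenazole-blocked wells and 1 = vehicle-only wells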
PostGolgi ctrl – inhibits growth of the yeast control strain | efflux-deficient yeast background strain, growth absorbance A615, 16 h | inhibition, % at 10 µM | 98,000 tested, 5% active
CYP2C19 act – cytochrome P450 2C19 (human) activation. recombinant CYP2C19, luciferin-H EGE luminescence; active compounds read high; 0 = fully inhibited enzyme, 1 = untreated enzyme. activation factor at 5 µM. 96,000 tested, under 10 active;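 active means activation factor of at least 2 at 5 µM in the primary screen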;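 further: 0 = wells with 2.5 mM tranylcypromine and 1 = vehicle-only wells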
Target sequence (P33261 whole entry, looked up): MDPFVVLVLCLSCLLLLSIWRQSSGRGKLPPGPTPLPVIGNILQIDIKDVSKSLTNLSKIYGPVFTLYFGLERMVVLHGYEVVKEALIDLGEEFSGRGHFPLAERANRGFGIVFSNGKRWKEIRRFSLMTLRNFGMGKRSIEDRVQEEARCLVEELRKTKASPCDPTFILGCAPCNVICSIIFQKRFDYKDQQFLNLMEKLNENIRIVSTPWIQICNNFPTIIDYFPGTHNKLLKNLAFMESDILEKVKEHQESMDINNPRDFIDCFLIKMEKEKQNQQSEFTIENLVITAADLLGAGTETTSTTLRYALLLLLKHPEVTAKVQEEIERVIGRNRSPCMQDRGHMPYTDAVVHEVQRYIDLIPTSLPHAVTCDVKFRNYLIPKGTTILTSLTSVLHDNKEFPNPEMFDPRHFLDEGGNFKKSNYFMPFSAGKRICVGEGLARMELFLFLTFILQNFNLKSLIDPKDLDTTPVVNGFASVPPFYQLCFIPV
CYP2C19 inhib – human CYP2C19 inhibition | P33261 | CYP2C19 Supersomes, luciferin-H EGE luminescence, 30 min | inhibition, % at 5 µM | 96,000 tested, 21% active;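 active means CYP2C19 inhibition above a set limit at 5 µM in the primary screen, cut at about 50% in these data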;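 further: plate controls were negative control wells for no effect and 2.5 mM tranylcypromine positive control for full effect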
CYP2C9 inhib – human CYP2C9 inhibition | P11712 | inhibition, % at 5 µM | CYP2C9 Supersomes, luciferin-H conversion, luminescence | AID 777 | 96,000 tested, 20% active;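 active means blocking of liver enzyme CYP2C9 beyond about 50% at 5 µM, limit read from the data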
Active calls of the source: *; . = no result shown. An excerpt weighted towards active compounds, which were near 32% of everything screened. Unless noted, no stated cut-off is given here; in the data, active means inhibition above about 30%; inactive means the rest.

SMILES	PostGolgi yeast	CYP2C9 activ	PostGolgi ctrl	CYP2C19 act	CYP2C19 inhib	CYP2C9 inhib
CS(=O)(=O)Nc1ccc(C(=O)NC2CCCC2)cc1	-1.8	1	18.9	1.1	-9.1	0.0
Cc1c(C(=O)NCc2cccnc2)oc2ccc(S(=O)(=O)N3CCCCCC3)cc12	-1.3	0.5	41.6*	0.8	21.1	50.6*
CCc1nnc(NC(=O)CSc2nccn2-c2cc(C)cc(C)c2)s1	-7.2	0.4	15.4	0.9	13.3	57.8*
N=c1ncn(CC(O)CO)c2nc(N3CCOCC3)[nH]c12 (centres undefined)	-4.2	1.1	10.2	1.1	-9.3	-11.6
COc1ccc(N(Cc2cc3cccc(C)c3[nH]c2=O)S(C)(=O)=O)cc1	-3.2	1.1	4.4	1	-2.5	-12.2
Cc1nc2cc(-c3ccccc3)nn2c(C)c1CCC(=O)N1CCN(c2ccccc2)CC1	0.0	0.9	44.9*	0.6	36.1	13.1
COc1ccc(C(=O)CSc2nn3c(=O)c(C(C)(C)C)nnc3s2)cc1	1.5	0.7	12.2	0.9	13.8	26.7
O=C(CCN1CCN(c2ccccc2)CC1)Nc1ccc(OCc2ccccc2)cc1	-3.2	0.7	15.3	1	4.3	30.2
Nn1c(Cc2cccc3ccccc23)nnc1SCn1nnc2ccccc2c1=O	6.2	1.1	3.7	1	4.4	-13.0
COc1ccc(CN2C(=O)NC3(CCCCCC3)C2=O)cc1F	.	1.9	.	0.1	87.6*	-90.1
CCOC(=O)C1CCCN(c2c(NCCc3ccc(S(N)(=O)=O)cc3)c(=O)c2=O)C1 (centres undefined)	-2.0	1	5.6	1.1	-7.8	3.2
COc1cc(S(=O)(=O)N2CCC(C(N)=O)CC2)c(C)cc1C	-4.3	3*	-2.9	0.3	68.9*	-199.5
FC(F)(F)c1cccc(Cn2nnnc2-c2ccc(Cl)cc2)c1	1.6	0.4	20.6	0.1	92.3*	61.3*
CCCCNC(=O)CN1C(=O)NC2(CCCc3ccccc32)C1=O (centres undefined)	0.3	0.3	13.4	1.1	-5.7	68.2*
O=C(CCN1C(=O)c2ccccc2C1=O)NCCC1=CCCCC1	1.2	.	-3.4	.	.	.
COc1ccc(CCNC(=S)Nc2cc(C)cc(C)c2)cc1	3.4	1.4	16.1	0.4	62.2*	-44.4
O=C(Nn1c(=O)[nH]c2ccccc2c1=O)c1ccco1	5.0	0.9	25.3	1.1	-13.9	11.1
COC(=O)CSC1=C(C#N)C(c2ccc(F)cc2)CC(=O)N1 (centres undefined)	-1.6	0.1	9.3	0.3	72.3*	90.5*
Cc1ccccc1NC(=O)C1Cc2ccccc2C(=O)O1 (centres undefined)	5.1	0.8	7.7	0.3	71.0*	15.8
CCOc1ccccc1CNC(=O)CCNC(=O)Cn1ccc2ccccc2c1=O	-5.1	0.8	-6.2	0.8	15.0	24.5
COc1cc(-c2nnc(-c3ccco3)o2)ccc1OCc1ccccc1	4.8	.	25.0	.	.	.
Cn1ccnc1SCC(=O)c1cc2ccccc2o1	0.3	1	-6.1	0.4	59.4*	1.6
COc1ccc(CC(=O)Nc2ccc(S(=O)(=O)Nc3ncccn3)cc2)cc1	-11.2	1.1	29.2	1	0.2	-10.5
CCOc1ccccc1NC(=O)c1ccc2nccnc2c1	-15.4	2.1*	-2.1	1	2.2	-114.5
COCCCNC(=O)CC(NS(=O)(=O)c1ccc(OC)cc1)c1ccc(OC)cc1 (centres undefined)	13.3	1.1	7.3	0.8	16.6	-7.3
SMILES	PostGolgi yeast	CYP2C9 activ	PostGolgi ctrl	CYP2C19 act	CYP2C19 inhib	CYP2C9 inhib
Cc1ccc(NC(=O)COc2ccccc2CNC(C)(C)CC(C)(C)C)cc1	-4.2	0.9	25.7	0.5	45.8	6.3
COc1cc2cc3c(N)c(C(=O)Nc4sc(C)c(C)c4C#N)sc3nc2cc1OC	-10.3	0.8	10.7	1	4.2	17.5
Cc1c(C(=O)NCC(C)C)sc2nc(-c3ccc(F)cc3)cn12	7.2	0.9	13.0	1	-2.4	14.2
CCOC(=O)C(=O)/C(=C\N(C)C)c1onc(-c2c(F)cccc2Cl)c1C(=O)OC	17.6	0.4	5.5	0.5	48.3	57.8*
O=C1CC(C(=O)N(c2cccc(F)c2)C(C(=O)NC2CCCC2)c2ccccn2)CS1 (centres undefined)	3.7	1	37.3*	0.9	6.1	-2.5
COc1ccccc1CNC(=O)C(C)NS(=O)(=O)c1ccc(C)cc1 (centres undefined)	-0.8	2.1*	7.1	0.8	20.3	-108.0
COc1ccc(NC(=O)COC(=O)[C@@H]2CCCN2C(=O)c2cccs2)c(OC)c1	-2.5	0.4	10.4	0.6	42.5	56.1*
